The text below walks through data of PubChem BioAssay (NCATS).

Results filed as inconclusive are left out. Activity calls are given as the source filed them. Unless noted, the call rests on the fitted dose curve; in most records, active means well fitted curve in the direction sought with a large enough effect; inconclusive means small, poorly fitted or top-dose-only effect, or another doubt; inactive means no such curve, though single readings can be large; an effect the other way counts as inactive or inconclusive.

A short description of assay [1]: P-glycoprotein substrates identified in KB-3-1 adenocarcinoma cell line, qHTS therapeutic library screen (AID 1346986).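 Further: potency means the concentration at half of the fitted maximal effect; potency is for cytotoxicity meaning loss of cell viability; nearly all actives have a fitted effect of over 60% in size.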 In short, it runs like this:
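Compounds were tested in dose-response against KB-3-1 and KB-8-5-11 cells at 37 degree C for 72 h, and viability was measured by luminescence. AC50 values came from curve fitting with class-based activity calls.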
(In general: Quantitative high-throughput screening tests each substance at several concentrations.)

The nature of assay [2]: P-glycoprotein substrates identified in KB-8-5-11 adenocarcinoma cell line, qHTS therapeutic library screen (AID 1346987). Further: on the % scale 0 is the no-effect control and ±100 the full control effect; nearly all actives have a fitted effect of over 65% in size. In short, it runs like this:
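P-gp-mediated resistance screen: KB-8-5-11 cells treated 72 h with compounds in dose-response. CellTiter-Glo viability.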

In assay [3] the test system is Zika virus NS2B-NS3 protease (unlinked complex). Kind of assay: Primary screen GU Rhodamine qHTS for Zika virus inhibitors: Unlinked NS2B-NS3 protease assay (AID 1347159). Further: nearly all actives have a fitted effect of over 60% in size. Further: potency means the concentration at half of the fitted maximal effect. On activity change, negative = inhibition: on the % scale 0 is the no-effect control and ±100 the full control effect. Put shortly:
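Compounds, tested up to 114 microM, were incubated for 15 minutes with 25 nM unlinked NS2B-NS3 protease at pH 8.0. Cleavage of 1.5 microM Rhodamine110 substrate was then followed by fluorescence for 15 minutes.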

The target in assay [4] is Cytochrome P450 2D6 (Homo sapiens) (UniProt P10635). As to the kind of experiment: Cytochrome P450 family 2 subfamily D member 6 (CYP2D6) small molecule antagonists: luciferase biochemical (cell-free) qHTS assay (AID 1645840; active means well fitted curve in the direction sought with a large enough effect in the repeat runs; an effect the other way counts as inactive or inconclusive; further: nearly all actives have a fitted effect of over 55% in size; further: potency means the concentration at half of the fitted maximal effect; on activity change, negative = inhibition: on the % scale 0 is the no-effect control and ±100 the full control effect). Put shortly: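 P450-Glo luminescent screen: recombinant CYP2D6 enzyme–proluciferin substrate mix preincubated with compound 10 min at room temperature, then NADPH regeneration added for 1 h at room temperature. Detection reagent added for 20 min; luciferin light read as relative luminescence units.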
Cytochrome P450 2D6 (Homo sapiens), sequence (P10635 whole entry, looked up): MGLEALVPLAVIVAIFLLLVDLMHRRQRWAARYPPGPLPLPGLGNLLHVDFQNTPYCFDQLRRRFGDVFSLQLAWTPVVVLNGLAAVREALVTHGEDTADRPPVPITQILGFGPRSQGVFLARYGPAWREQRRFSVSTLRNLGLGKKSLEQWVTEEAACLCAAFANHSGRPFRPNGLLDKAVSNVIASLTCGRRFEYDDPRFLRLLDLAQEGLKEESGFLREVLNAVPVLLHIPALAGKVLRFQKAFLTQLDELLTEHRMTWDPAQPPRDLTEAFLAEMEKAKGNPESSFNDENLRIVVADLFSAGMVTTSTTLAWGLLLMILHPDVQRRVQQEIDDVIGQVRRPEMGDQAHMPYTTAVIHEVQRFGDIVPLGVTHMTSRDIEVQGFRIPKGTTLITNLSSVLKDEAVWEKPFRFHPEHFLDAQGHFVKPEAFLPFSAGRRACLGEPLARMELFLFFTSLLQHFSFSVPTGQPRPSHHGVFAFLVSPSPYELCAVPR

Assay [5] deals with Cytochrome P450 2C9 (Homo sapiens) (UniProt P11712). Kind of assay: Cytochrome P450 family 2 subfamily C member 9 (CYP2C9) small molecule antagonists: luciferase biochemical (cell-free) qHTS assay (AID 1645842; active means well fitted curve in the direction sought with a large enough effect in the repeat runs; an effect the other way counts as inactive or inconclusive; further: potency means the concentration at half of the fitted maximal effect; nearly all actives have a fitted effect of over 55% in size). Put shortly:
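Luminescence, after 20 min with luciferin detection reagent, reflected CYP2C9 turnover during a 1 h NADPH-driven reaction at 37C. Enzyme-substrate mix contained 0.4% bovine serum albumin and was preincubated with compound 10 min at room temperature.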

The nature of assay [6]: Primary fluorescence-based thiol-reactive (MSTI) qHTS assay for identification of artifact compounds. (AID 1845221). Further: nearly all actives have a fitted effect of over 65% in size. Further: potency means the concentration at half of the fitted maximal effect. Put shortly: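 Probe: MSTI 4 uM, PBS pH 7.4, 2% DMSO. Incubation 1 h, RT, light-protected. Readout fluorescence 525/598 nm.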
The next assay relates to CRL-7250. As to the kind of experiment: Cytotoxic Profiling of Annotated Libraries Using Quantitative High-Throughput Screening (AID 1296008). Further: potency means the concentration at half of the fitted maximal effect; nearly all actives have a fitted effect of over 60% in size. The settings on record: Five cell lines viability, CellTiter-Glo ATP luminescence, 48-72 h; max response: stronger effect = lower value. In short, it runs like this: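 Cells exposed to compounds for 48 or 72 hr at 37 degrees Celsius. Viability read as ATP-coupled luminescence with CellTiter-Glo after 10 min at room temperature.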

A further assay deals with PA-1. Kind of assay: Primary qHTS to identify gynecologic anti-cancer compounds using libraries of approved drugs and bioactive compounds (AID 1345084). Further: nearly all actives have a fitted effect of over 55% in size. Further: potency means the concentration at half of the fitted maximal effect. To be noted: Gynecologic cancer cell panel viability, ATPlite luminescence, 48 h; series mostly up to 57.5 µM. In short, it runs like this:
(§1)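 Cell viability after 48 h drug treatment, ATPlite luminescence readout; five doses.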

The next assay concerns HACAT. As to the kind of experiment: qHTS assay to identify novel small-molecules to repurpose for Merkel cell carcinoma treatment (AID 1296009). Further: nearly all actives have a fitted effect of over 60% in size. To be noted: MCC and control cell lines, CellTiter-Glo viability, 72 h; at 44.8 µM (top of the series) unless noted. Put shortly: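 Cells were incubated with compound for 72 hr at 37 degree celsius before CellTiter-Glo addition. Luminescence was normalized with no-cell wells as full cytotoxicity and DMSO as baseline.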

The subject of the next assay is CAOV3. Kind of assay: Primary qHTS to identify gynecologic anti-cancer compounds using libraries of approved drugs and bioactive compounds (AID 1345084). Further: nearly all actives have a fitted effect of over 55% in size. Further: potency means the concentration at half of the fitted maximal effect. To be noted: Gynecologic cancer cell panel viability, ATPlite luminescence, 48 h; series mostly up to 57.5 µM. In short, it runs like this: as §1
Another assay concerns SKOV3. The description is as above. To be noted: Gynecologic cancer cell panel viability, ATPlite luminescence, 48 h; series mostly up to 57.5 µM. Put shortly: as §1
A short description of assay [7]: Confirmatory screen GU Rhodamine qHTS for Zika virus inhibitors qHTS (AID 1347157). Further: potency means the concentration at half of the fitted maximal effect; nearly all actives have a fitted effect of over 70% in size. In short, it runs like this:
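Noncovalent NS2B hydrophilic domain/NS3 protease complex (25 nM final) in 10 mM Tris-HCl pH 8.0, 0.01% Tween 20, preincubated 15 min with compounds (up to 114 microM), then 1.5 microM Rhodamine110 substrate. Fluorescence change over 15 min fitted to 4-parameter Hill.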

Assay [8] relates to Zika virus NS2B-NS3 protease (linked construct). Kind of assay: 384 well plate NINDS Rhodamine confirmatory qHTS for Zika virus inhibitors (AID 1347164). Further: potency means the concentration at half of the fitted maximal effect; nearly all actives have a fitted effect of over 65% in size. In short, it runs like this: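 Cleavage of Ac-LKRR-Rhodamine 110 (10 microM final) by linked protease (final 5, 30 or 60 nM) was followed as fluorescence at 485/538 nm after 25 min, room temperature, dark. Compounds preincubated ~15 min.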

Assay [9] in a line: Tertiary RLuc qRT-PCR qHTS assay for Zika virus inhibitors (AID 1347169). In short, it runs like this: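 Inhibition of ZIKV-RLuc replication in Vero cells, read as Renilla luminescence 1-1.5 hrs after live-cell substrate addition, following 48-72 hrs infection at MOI 1-2 in presence of compound.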
Background: Real-time PCR tracks product formation cycle by cycle.

In assay [10] the target is Catechol O-methyltransferase (Homo sapiens) (UniProt P21964). Kind of assay: Confirmatory Screen for Target Class Profiling of Small Molecule Inhibitors of Methyltransferases (AID 1745852; calls by dose curve; further: potency means the concentration at half of the fitted maximal effect). The settings on record: MTase-Glo luminescence, SAH detection, recombinant enzyme; measured here: COMT max response; stronger effect = lower value.
Catechol O-methyltransferase (Homo sapiens), sequence (P21964 whole entry, looked up): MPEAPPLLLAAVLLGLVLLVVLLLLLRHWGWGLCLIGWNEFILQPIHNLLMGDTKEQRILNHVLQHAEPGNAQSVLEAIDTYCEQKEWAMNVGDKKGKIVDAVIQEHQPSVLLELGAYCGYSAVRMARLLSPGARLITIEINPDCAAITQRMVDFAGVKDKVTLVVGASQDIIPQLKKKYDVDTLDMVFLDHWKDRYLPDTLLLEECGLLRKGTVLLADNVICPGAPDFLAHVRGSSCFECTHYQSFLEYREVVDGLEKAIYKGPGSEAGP
Assay [11] deals with Guanidinoacetate N-methyltransferase (Homo sapiens) (UniProt Q14353). Described as above. To be noted: activity change, negative = inhibition: at 57.3 µM (top of the series) unless noted.
Assay [12] concerns the target Nicotinamide N-methyltransferase (Homo sapiens) (UniProt P40261). The description is as above. The settings on record: MTase-Glo luminescence, SAH detection, recombinant enzyme; measured here: NNMT max response; stronger effect = lower value.
The target of assay [13] is Phenylethanolamine N-methyltransferase (Homo sapiens) (UniProt P11086). The description is as above. To be noted: MTase-Glo luminescence, SAH detection, recombinant enzyme; measured here: PNMT max response; stronger effect = lower value.
Phenylethanolamine N-methyltransferase (Homo sapiens), sequence (P11086 whole entry, looked up): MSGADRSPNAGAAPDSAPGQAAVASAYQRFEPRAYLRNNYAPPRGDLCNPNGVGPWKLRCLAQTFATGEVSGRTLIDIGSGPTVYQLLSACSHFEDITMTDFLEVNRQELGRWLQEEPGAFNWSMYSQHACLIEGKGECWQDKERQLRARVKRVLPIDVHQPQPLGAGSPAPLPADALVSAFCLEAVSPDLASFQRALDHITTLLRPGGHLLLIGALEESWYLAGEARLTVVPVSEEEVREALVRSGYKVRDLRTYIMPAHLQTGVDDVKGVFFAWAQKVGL

Cytochrome P450 2C9 (Homo sapiens), sequence (P11712 whole entry, looked up): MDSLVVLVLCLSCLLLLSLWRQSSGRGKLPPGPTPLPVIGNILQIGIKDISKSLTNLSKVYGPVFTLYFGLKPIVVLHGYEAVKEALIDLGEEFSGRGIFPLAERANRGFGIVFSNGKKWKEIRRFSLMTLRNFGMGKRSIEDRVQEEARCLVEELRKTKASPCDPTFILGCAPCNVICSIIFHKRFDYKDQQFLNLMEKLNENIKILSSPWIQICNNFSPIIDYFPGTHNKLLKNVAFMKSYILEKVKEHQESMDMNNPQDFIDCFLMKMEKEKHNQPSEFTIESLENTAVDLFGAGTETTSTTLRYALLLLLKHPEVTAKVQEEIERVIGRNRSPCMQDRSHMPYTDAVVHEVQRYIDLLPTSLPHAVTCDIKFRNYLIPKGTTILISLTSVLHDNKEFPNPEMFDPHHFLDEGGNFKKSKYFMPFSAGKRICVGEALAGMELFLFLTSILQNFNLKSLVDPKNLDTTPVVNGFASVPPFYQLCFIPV
Nicotinamide N-methyltransferase (Homo sapiens), sequence (P40261 whole entry, looked up): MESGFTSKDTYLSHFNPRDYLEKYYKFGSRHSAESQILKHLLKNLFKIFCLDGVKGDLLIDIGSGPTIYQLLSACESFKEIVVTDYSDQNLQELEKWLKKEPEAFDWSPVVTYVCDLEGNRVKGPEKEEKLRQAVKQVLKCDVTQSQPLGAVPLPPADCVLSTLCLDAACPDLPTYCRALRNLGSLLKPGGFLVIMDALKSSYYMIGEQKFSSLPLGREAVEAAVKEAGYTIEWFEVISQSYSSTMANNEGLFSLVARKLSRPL

For `COc1ccccc1-c1cc(Nc2cccc(CS(N)(=O)=O)c2)ncn1`, the Potency is 11.6 µM (active) in assay [1], 9.52 µM (active) in assay [5], 16.4 µM (active) in the assay on CRL-7250 and 22.4 µM (active) in the assay on PA-1. In addition, the Potency entry in assay [2], in [3], in [4] and in assay [6] was “inactive” each time.

For the compound `C=C1/C(=C/C=C2\CCC[C@]3(C)[C@@H]([C@H](C)/C=C/C(=O)C4CC4)CC[C@@H]23)C[C@@H](O)C[C@@H]1O`, the Potency result (in [2]; in [6]; in the assay with CAOV3; in the assay on PA-1; in the assay on SKOV3) was “inactive” in each case. The outcome in the assay on HACAT is “inactive”.

With `O=C(NC(NC(=S)Nc1ccc(F)c([N+](=O)[O-])c1)C(Cl)(Cl)Cl)C(c1ccccc1)c1ccccc1` (stereo unspecified), the Potency entry (in [3]; with CAOV3; in the assay with PA-1; with SKOV3) was “inactive” in each case.

For the compound `CCCCn1ccc(N2CCC(c3ccccc3)CC2)c(Cl)c1=O`, the Potency result in [6] was “inactive”. The outcome in the assay with HACAT is “inactive”. Besides, the Potency in the assay with PA-1 is 25.1 µM (active).

For `CC1OC2OC3C(OCC(O)C3O)OC(=O)C34CCC(C)(C)CC3C3=CCC5C6(C)CC(O)C(OC7OC(CO)C(O)C(O)C7OC7OCC(OC(=O)CC(C)(O)CC(=O)OC1C(OC1OCC(O)C(O)C1O)C2O)C(O)C7O)C(C)(CO)C6CCC5(C)C3(C)CC4O` (stereo unspecified), the Potency entry in assay [6] is “inactive”. Also, in the assay on CRL-7250, the Potency was 7.96 µM (active).

Turning to `Cc1ccc(C(=O)N2CCN(c3ccc([N+](=O)[O-])cc3)CC2)cc1Cl`, the Potency result (in assay [3]; in [4]; in [6]; with CAOV3; in the assay with PA-1; in the assay with SKOV3) was “inactive” in each case. The Potency in assay [5] was 16.9 µM (active).

For the compound `O=C(NCc1ccc(Oc2ccccc2)cc1)c1nc(-c2cc(Br)c(O)c(Br)c2)no1`, the Potency in [7] was 1.75 µM (active); in assay [3], 2.82 µM (active); in assay [8] it was 1.58 µM (active); in assay [9], 8.29 µM (active); in assay [5] it was 0.849 µM (active); in assay [11], 42.9 µM (active). Besides, the Potency in assay [6] is 0.423 µM (active). Moreover, the activity was -16.2% in [10], -75.3% in [12] and -0.151% in assay [13]. The outcome in the assay on HACAT is “inactive”. Also, the Potency entry in the assay with CAOV3, in the assay on PA-1 and with SKOV3 was “inactive” each time.

Turning to `CCOC(=O)c1cnn(-c2ccc(NC(=O)C(Cl)=C(Cl)Cl)cc2)c1C(F)(F)F`, the Potency in [4] is 15.1 µM (active); in assay [5], 6.74 µM (active); in the assay with CRL-7250 it was 20.6 µM (active); with CAOV3, 6.31 µM (active). For the same compound, the Potency entry in assay [6] was “inactive”.

With `CC(C)(C)c1ccc(-c2nc3ccccc3[nH]2)cc1`, the activity in assay [10] was -68.9%; in [12], -65.6%; in assay [13], -70.3%. The Potency was 10.5 µM (active) in assay [11], 0.891 µM (active) with CAOV3, 1 µM (active) in the assay on PA-1 and 1 µM (active) in the assay on SKOV3.
